# Bioassay records deposited in PubChem BioAssay by several laboratories.
# PfHsp40 yeast: restores yeast growth despite PfHsp40 toxicity; S. cerevisiae expressing PfHsp40, growth rescue, ATP luminescence; growth rescue, % at 12.5 µM; actives 0.68% (n = 340,000); in the data active = growth rescue above about 28%, passing the limit was not always enough;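 also: yeast W303a lacking pdr1 and pdr3 grown in galactose medium; growth measured after three days at 30 °C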
# BJeLR lethal: BJeLR cell viability loss; BJeLR (HRASV12) viability, CellTiter-Glo ATP luminescence, 48 h; inhibition, % (test concentration not listed); actives 0.17% (n = 300,000); in the data active = inhibition above about 50%
# PrP 5UTR inh: suppresses PrP 5' UTR mRNA reporter expression; cell-based PrP 5' UTR mRNA reporter, plate reader; actives 0.35% (n = 340,000); inhibition, % (concentration not given with the values); in the data active = inhibition above about 52%
# ugtP null kill: growth inhibition of S. aureus ugtP deletion strain. actives 0.54% (n = 330,000). growth inhibition, % (test concentration not listed). S. aureus RN4220 ugtP deletion, OD600 growth, 16 h; in the data active = growth inhibition above about 68%
# Y pestis TopoI: blocks Yersinia pestis topoisomerase I activity. Y. pestis Topo-I cleavage product accumulation, plate reader. activity, % at 10 µM. actives 0.064% (n = 360,000). AID 504884; in the data active = activity above about 50%, passing the limit was not always enough
# RN4220 kill: S. aureus RN4220 growth inhibition | OD600, 16 h | inhibition, % (test concentration not listed) | actives 0.33% (n = 330,000); in the data active = inhibition above about 85%
# Hits are given with their value; i = inactive; nt = no result shown. Shown are actives, neighbours in structure and some others; about 1.4% of the full set was active somewhere.
SMILES,PfHsp40 yeast,BJeLR lethal,PrP 5UTR inh,ugtP null kill,Y pestis TopoI,RN4220 kill
CCOc1cc(S(=O)(=O)NC2CC(C)(C)NC(C)(C)C2)ccc1Cl,123,i,i,i,i,i
CC1CCC(C(=O)NC(C(=O)NCCN2CCC(C)CC2)C(C)C)CC1 (stereo not drawn),46,i,i,i,i,i
CSc1nc(Cl)c(Cc2ccc(OC(C)C)cc2)c(N2CCOCC2)n1,i,i,i,97.5,i,i
CC(C)(C)OC(=O)CC1CC=CCC(CC(=O)N(CCO)Cc2ccccc2)C(=O)NC(Cc2ccccc2)COC1=O (stereo not drawn),nt,nt,nt,i,nt,i
Cc1ccc(-c2c(C(=O)N/N=C/c3ccc4c(c3)OCO4)nnn2-c2nonc2N)cc1,i,i,i,nt,57.9,nt
O=c1nc(N/N=C/c2ccccn2)cn[nH]1,617,i,i,nt,i,nt
O=S(=O)(Nc1nc2ccccc2nc1N1CCN(c2ccccn2)CC1)c1ccc(Cl)cc1,142,nt,i,i,i,i
CC1CN(C(C)CO)C(=O)c2cccc(NS(=O)(=O)c3ccccc3)c2OC1CN(C)C (stereo not drawn),nt,nt,nt,i,nt,i
Cc1cc(C)c2nc(N3C(=O)C(O)=C(C(=O)c4ccco4)C3c3ccc(O)cc3)sc2c1 (stereo not drawn),i,nt,i,i,i,i
CC(=NNC(=S)N1CC2CCC(CC2)C1)c1cccc(C)n1,i,nt,i,nt,i,nt
CCOc1ccc(C=NNc2ccc(S(=O)(=O)Nc3ccccc3C(=O)O)cc2[N+](=O)[O-])cc1,i,nt,i,91.2,i,i
CCC(=O)NC(=S)NNC(=O)c1ccc(OC)cc1,i,i,i,i,i,i
C#CCOCCOCCOCCNc1nc(OC)nc(N2CCN(C(=O)C(CCCCN)n3cc(C(N)CO)nn3)CC2)n1 (stereo not drawn),nt,nt,nt,i,nt,i
CC(C)CN(C(=O)COC(=O)c1c2c(nc3ccccc13)CCC2)c1c(N)n(Cc2ccccc2)c(=O)[nH]c1=O,i,i,i,i,59.9,i
COc1ccc(CNC(=S)NCc2ccc(OC(C)C)cc2)cc1,i,i,i,i,i,i
c1ccc(-c2ccc(-n3ccnc3)cc2)cc1,i,i,i,i,i,i
CCOC(=O)C1C2COc3ccc(Br)cc3C2N2C(=O)c3c(C)cc(C)cc3NC(=O)[C@@]12C (stereo partly drawn),nt,nt,nt,i,nt,i
O=S(=O)(Nc1nc2ccccc2nc1N1CCc2ccccc2C1)c1ccc(Cl)cc1,i,i,i,nt,i,nt
CCC1CCCCN1S(=O)(=O)c1ccc(C(=O)Nc2nnc(-c3cccs3)o2)cc1 (stereo not drawn),60,nt,i,99,i,95
COC(=O)[C@@]12CCCCN1C(c1ccc(-c3ccc(C(C)=O)cc3)cc1)C1C(=O)N(C)C(=O)C12 (stereo partly drawn),nt,nt,nt,i,nt,i
COc1ccc(CC2CN3C(=NCC3C)N2CC(C)NC(=O)CCC2CCCCC2)cc1 (stereo not drawn),nt,nt,nt,i,nt,i
COC(=O)C1=C(C(=O)OC)[C@]2(C3CC=CCNC(Cc4ccccc4)C(=O)N3Cc3ccccc3)C=CC1O2 (stereo partly drawn),nt,nt,nt,i,nt,i
Oc1[nH]c2ccc(Br)cc2c1N=NC(=S)Nc1ccc(F)cc1,i,i,i,99.7,i,99.1
Cc1cc(C)cc(NS(=O)(=O)c2ccc(-c3cnc(C4CC4)o3)cc2)c1,i,58,67,i,i,i
O=C(O)c1ccccc1NS(=O)(=O)c1ccc(NN=Cc2ccccc2F)c([N+](=O)[O-])c1,i,nt,i,91.9,i,i
SMILES,PfHsp40 yeast,BJeLR lethal,PrP 5UTR inh,ugtP null kill,Y pestis TopoI,RN4220 kill
C#CCOCCOCCOCCNc1nc(N2CCN(C(=O)CCCCCCCCCCNC(=O)Cn3cc(CC(C)O)nn3)CC2)nc(N2CCN(C(=O)CCCCCCCCCCNC(=O)Cn3cc(CC(C)O)nn3)CC2)n1 (stereo not drawn),nt,nt,nt,i,nt,i
Cc1ccc(/C=C2\SC(N3CCCC3)=NC2=O)cc1,nt,i,nt,i,nt,i
Cc1cccc(/C=N\NC(=O)c2ccc(Cl)cc2)c1O,nt,i,i,nt,i,nt
O=C(Nc1cccc(-c2csc(Nc3ccc(Cl)cc3)n2)c1)c1ccccc1,i,i,i,i,i,i
CC(C)N1CCN(c2ccc(OCC3COC(Cn4cncn4)(c4ccc(Cl)cc4Cl)O3)cc2)CC1 (stereo not drawn),226,nt,i,nt,i,nt
Cc1cc(C(=O)CSc2ccc(F)cc2)cc(C)c1OC(=S)N(C)C,i,i,68,i,i,i
CCOC(=O)C1C2COc3ccc(OC)cc3C2N2C(=O)CN(Cc3ccccc3)C(=O)[C@@]12C (stereo partly drawn),nt,nt,nt,i,nt,i
COc1ccccc1NC(c1cccnc1)c1ccc2cccnc2c1O (stereo not drawn),i,i,i,i,i,i
CSc1nc(N2CCOCC2)c2sccc2n1,i,i,i,i,i,i
COc1ccc(-c2cc(N)n(S(=O)(=O)c3c(F)c(F)c(F)c(F)c3F)n2)cc1OC,i,i,i,95.1,i,98.1
COC(=O)C1=C(c2ccc3ccccc3c2)CC2CCC1N2C(=O)NC1CC1 (stereo not drawn),nt,nt,nt,i,nt,i
C[C@@H]1CN(c2c(F)c(F)c3c(=O)c(C(=O)O)cn(C4CC4)c3c2F)C[C@H](C)N1,i,i,i,96.6,i,95.8
COc1cccc(-n2nc(C(N)=O)c(O)cc2=O)c1,i,i,i,i,i,i
COc1cc2c(c(OC)c1OC)-c1c(cc3c(c1OC)OCO3)C1OC2C(C)C1C (stereo not drawn),nt,nt,nt,i,nt,i
O=C(NN=Cc1cc2c(cc1[N+](=O)[O-])OCO2)c1cccnc1,nt,nt,nt,i,nt,i
CCCOc1ccccc1OCC(=O)N1CCN(S(=O)(=O)c2ccc(Cl)cc2)CC1,i,nt,i,i,i,i
CCOC(=O)C1C2COc3ccc(Br)cc3C2N2C(=O)N(c3cccc(F)c3)C(=O)[C@@]12C (stereo partly drawn),nt,nt,nt,i,nt,i
CC(C)CN(C(=O)COC(=O)c1cc2ccccc2cc1O)c1c(N)n(Cc2ccccc2)c(=O)[nH]c1=O,i,nt,i,i,80.0,i
CCCc1ccc(-c2csc(NC(=O)C3=COCCO3)n2)cc1,50,nt,i,i,i,i
COc1ccccc1OCC(=O)NN=CC=Cc1ccc([N+](=O)[O-])o1,nt,nt,nt,100.2,nt,100.6
O=c1c2ccc(Cl)cc2nc(-c2cccc(C(F)(F)F)c2)n1O,i,i,i,100,i,96
COc1ccc(CN(CCC(c2ccccc2)c2ccc(OC(C)C)cc2)C(=O)CCl)cc1OC (stereo not drawn),i,68,i,i,i,i
CN1/C(=C\C(=O)c2cccs2)C(C)(C)c2ccccc21,153,i,i,i,i,i
COC(=O)CC1c2cc(C(F)(F)F)ccc2S(=O)(=O)N1c1ccc(N(C)C)cc1 (stereo not drawn),nt,nt,nt,i,nt,i
CC(CO)NC(=O)C1CC1C(NP(=O)(c1ccccc1)c1ccccc1)c1ccccc1 (stereo not drawn),nt,nt,nt,i,nt,i
